The values that follow come from PubChem BioAssay (EPA / NIEHS).

Structures are written as SMILES. Records with an inconclusive call do not appear. Activity calls are given as the source filed them. How the source made its calls, unless noted: active means hit-call score of the fitted dose curve at least 0.9, where 1 is the maximum; inactive means score below 0.9.

Test [1] addresses Myc proto-oncogene protein (Homo sapiens) (UniProt P01106). As to the kind of experiment: ATG_Myc_CIS: Attagene CIS-FACTORIAL HepG2 Assay for human Myelocytomatosis (Myc) Proto-Oncogene Transcription Factor (AID 2282990). The settings on record: HepG2, Attagene cis-reporter transcription factor activity; actives raise or lower the signal. The method in brief:
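Multiplexed cis-reporter transcription in HepG2 cells after 24 h chemical treatment. Reporter mRNA measured by RT-PCR and capillary electrophoresis fluorescence; activity fitted bidirectionally against DMSO control.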

Test [2] is described as follows: ATG_NF_kB_CIS: Attagene CIS-FACTORIAL HepG2 Assay for human Nuclear Factor Kappa B (NF-kB) (AID 2282991). The settings on record: HepG2 Attagene cis-factorial NF-kB reporter mRNA; actives raise or lower the signal. An outline of the steps: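 Multiplexed cis-reporter assay in transiently transfected HepG2. 24 h treatment; RNA isolated, RT-PCR, labelled fragments resolved by CE. DMSO baseline.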

The nature of test [3]: ATG_NRF2_ARE_CIS: Attagene CIS-FACTORIAL HepG2 Assay for human Nuclear Factor Erythroid 2 Related Factor 2 (NFR2) response to Antioxidant Response Elements (ARE) (AID 2282992). The settings on record: HepG2 Attagene ARE/NRF2 reporter, transcription factor activity; actives raise or lower the signal. The method in brief: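 Endogenous transcription factor activity in human liver HepG2 cells is tracked via a cis-element-driven reporter within a multiplexed set. mRNA induction is read by RT-PCR and capillary electrophoresis after 24 h, with DMSO as baseline.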

Test [4] can be described thus: ATG_Oct_MLP_CIS: Attagene CIS-FACTORIAL HepG2 Assay for human Octamer-Binding Transcription Factor (Oct) (AID 2282993). The settings on record: HepG2 Attagene cis-factorial Oct reporter, mRNA; actives raise or lower the signal. An outline of the steps: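 Read-out: reporter mRNA via RT-PCR plus capillary electrophoresis of 6-FAM-labelled fragments. Transiently transfected HepG2, 24 h exposure, endogenous TF activity on cis elements. Gain or loss of signal fitted relative to DMSO.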

For test [5], the target named is Cellular tumor antigen p53 (Homo sapiens) (UniProt P04637). Nature of the test: ATG_p53_CIS: Attagene CIS-FACTORIAL HepG2 Assay for human p53 Transcription Factor (AID 2282994). The settings on record: HepG2 p53 cis-element reporter, Attagene mRNA; actives raise or lower the signal. The method in brief:
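Steps: transfect HepG2 with multiplexed cis reporter constructs; dose chemicals 24 h; extract RNA, reverse-transcribe, PCR-amplify reporter sequences; FAM-label, HpaI-digest, resolve fragments by CE. Activity fitted both directions relative to DMSO.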

Test [6] in a line: BSK_3C_TissueFactor: BioMAP Diversity Plus: 3C Assay for Tissue Factor Biomarker Activity (AID 2282997). The settings on record: BioMAP 3C HUVEC, tissue factor biomarker readout; actives raise or lower the signal. The method in brief: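 Tissue factor on primary human umbilical vein endothelium was read by ELISA 24 h after dosing, gain or loss relative to DMSO. Cytotoxicity ran alongside via SRB (0.1%, TCA-fixed, 560 nm).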

A short description of test [7]: BSK_3C_uPAR: BioMAP Diversity Plus: 3C Assay for Urokinase-type plasminogen activator receptor (uPAR) Biomarker Activity (AID 2282998). The settings on record: BioMAP 3C HUVEC, uPAR biomarker ELISA; actives raise or lower the signal. An outline of the steps: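 HUVEC primary cells; 24 h post-dose; uPAR by ELISA; gain or loss of signal fitted bidirectionally vs DMSO baseline.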

A short description of test [8]: BSK_3C_VCAM1: BioMAP Diversity Plus: 3C Assay for Vascular cell adhesion molecule 1 (VCAM1) Biomarker Activity (AID 2282999). The settings on record: BioMAP 3C HUVEC, VCAM1 ELISA, cytokine-stimulated; actives raise or lower the signal. An outline of the steps:
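Vascular primary endothelium (human umbilical vein) was exposed to chemicals and assayed 24 h later. VCAM-1 levels came from ELISA, with DMSO serving as baseline for bidirectional fitting.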
On the technique in general: ELISA stands for enzyme-linked immunosorbent assay.

Test [9] is described as follows: BSK_4H_Eotaxin3: BioMAP Diversity Plus: 4H Assay for Eotaxin 3 Biomarker Activity (AID 2283000).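 Further: CCL26 protein level quantified by ELISA in parallel with SRB cytotoxicity check.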 The settings on record: primary human endothelial cells (HUVEC); actives raise or lower the signal. An outline of the steps: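 Human umbilical vein endothelial cells (BSK_4H system) dosed with test chemical; Eotaxin-3 (CCL26) measured by ELISA 24 h after dosing. Bidirectional curve fitting relative to DMSO negative control as baseline.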

Test [10] concerns the target human Peroxisome Proliferator-activated Receptor alpha (PPARa), PPARA (gene 5465) (UniProt Q07869). Nature of the test: ATG_PPARa_TRANS: Attagene TRANS-FACTORIAL HepG2 Assay for human Peroxisome Proliferator-activated Receptor alpha (PPARa) (AID 2283001; active means hit-call score of the fitted dose curve at least 0.9, where 1 is the maximum). The method in brief:
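Exposure: 24 h, transiently transfected HepG2 cells. Endpoint: GAL4-UAS reporter mRNA, RT-PCR with capillary electrophoresis fluorescence. Baseline: DMSO; increases fitted.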

Read-out in test [11]: Intercellular Adhesion Molecule 1 (ICAM1), ICAM1 (gene 3383)
Nature of the test: BSK_3C_ICAM1: BioMAP Diversity Plus: 3C Assay for Intercellular Adhesion Molecule 1 (ICAM1) Biomarker Activity (AID 2283003). The settings on record: primary human endothelial cells (HUVEC); actives raise or lower the signal. The method in brief: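 ELISA read-out of ICAM-1; HUVEC (primary human), 3C system, 24 h post-dosing; bidirectional fit vs DMSO baseline.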

For test [12], the target named is Retinoic acid receptor alpha (Homo sapiens) (UniProt P10276). Nature of the test: ATG_RARa_TRANS: Attagene TRANS-FACTORIAL HepG2 Assay for human Retinoic Acid Receptor alpha (RARa) (AID 2283005; active means hit-call score of the fitted dose curve at least 0.9, where 1 is the maximum). An outline of the steps:
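HepG2 cells transiently transfected with multiple reporter units expressing chimeric RARα-GAL4 fusion, with GAL4-UAS-driven reporters. After 24 h compound exposure, reporter mRNA induction quantified by RT-PCR and capillary electrophoresis with fluorescent labeling; gain-of-signal fitted relative to DMSO control.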

A short description of test [13]: BSK_3C_Proliferation: Cell Proliferation Assessment in the BioMAP Diversity Plus: 3C Assay (AID 2283006). The settings on record: primary human endothelial cells (HUVEC). The method in brief: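 HUVEC, sub-confluent; 48 h chemical exposure; 10% TCA fix, 0.1% SRB stain, A560 total protein. Gain or loss of signal fitted both directions vs DMSO control.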
In test [14] the target is Nuclear receptor subfamily 1 group I member 2 (Homo sapiens) (UniProt O75469). As to the kind of experiment: ATG_PXR_TRANS: Attagene TRANS-FACTORIAL HepG2 Assay for human Pregnane X Receptor (PXR) (AID 2283008; active means hit-call score of the fitted dose curve at least 0.9, where 1 is the maximum). The method in brief: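 HepG2 transfected (FuGene 6) with GAL4-UAS reporter units + PXR-Gal4 chimera; dosed 24 h. Total RNA → oligo(dT) RT → PCR → 6-FAM primer extension → HpaI cut → CE. Gain-of-signal vs DMSO.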
Sequence of Nuclear receptor subfamily 1 group I member 2 (Homo sapiens) (O75469 whole entry, looked up, the tested form may be a part): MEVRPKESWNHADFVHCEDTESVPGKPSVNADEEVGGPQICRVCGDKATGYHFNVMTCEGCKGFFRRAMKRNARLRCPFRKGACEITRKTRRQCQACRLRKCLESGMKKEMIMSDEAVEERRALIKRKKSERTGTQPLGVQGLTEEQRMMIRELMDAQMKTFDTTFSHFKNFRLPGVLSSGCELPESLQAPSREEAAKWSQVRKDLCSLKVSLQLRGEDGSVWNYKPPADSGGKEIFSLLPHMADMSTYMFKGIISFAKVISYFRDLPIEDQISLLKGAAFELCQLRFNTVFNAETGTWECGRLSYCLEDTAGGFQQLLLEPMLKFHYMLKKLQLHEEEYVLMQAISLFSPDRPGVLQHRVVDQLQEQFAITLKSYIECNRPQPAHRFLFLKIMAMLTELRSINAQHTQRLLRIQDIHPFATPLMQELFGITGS

A short description of test [15]: ATG_NFI_CIS: Attagene CIS-FACTORIAL HepG2 Assay for human Nuclear Factor I (NFI) (AID 2282989). The settings on record: HepG2 cis-regulatory reporter, NFI response element transcription; actives raise or lower the signal. The method in brief:
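Read-out: reporter mRNA via RT-PCR plus capillary electrophoresis with fluorescence detection. Transiently transfected HepG2 (endogenous TF activity on cis promoters), 24 h compound exposure; gain or loss of signal fitted against DMSO.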

Test [16] deals with human Retinoic Acid Receptor beta (RARb), RARB (gene 5915) (UniProt P10826). As to the kind of experiment: ATG_RARb_TRANS: Attagene TRANS-FACTORIAL HepG2 Assay for human Retinoic Acid Receptor beta (AID 2283004; active means hit-call score of the fitted dose curve at least 0.9, where 1 is the maximum). The method in brief:
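Induction of reporter mRNA from a chimeric RARb-Gal4 construct was measured by RT-PCR, FAM labelling, HpaI digestion and capillary electrophoresis. Measurements followed 24 h compound treatment of transiently transfected human HepG2 liver cells, with DMSO as baseline.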

In test [17] the target is Peroxisome proliferator-activated receptor gamma (Homo sapiens) (UniProt P37231). Nature of the test: ATG_PPARg_TRANS: Attagene TRANS-FACTORIAL HepG2 Assay for human Peroxisome Proliferator-activated Receptor-gamma (PPARg) (AID 2283007; active means hit-call score of the fitted dose curve at least 0.9, where 1 is the maximum). The method in brief: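 Human hepatoma HepG2, transient MRTU transfection, 24 h treatment. mRNA reporter signal by RT-PCR plus capillary electrophoresis, fluorescence detection; fitted for increase over DMSO negative control.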
Sequence of Peroxisome proliferator-activated receptor gamma (Homo sapiens) (P37231 whole entry, looked up): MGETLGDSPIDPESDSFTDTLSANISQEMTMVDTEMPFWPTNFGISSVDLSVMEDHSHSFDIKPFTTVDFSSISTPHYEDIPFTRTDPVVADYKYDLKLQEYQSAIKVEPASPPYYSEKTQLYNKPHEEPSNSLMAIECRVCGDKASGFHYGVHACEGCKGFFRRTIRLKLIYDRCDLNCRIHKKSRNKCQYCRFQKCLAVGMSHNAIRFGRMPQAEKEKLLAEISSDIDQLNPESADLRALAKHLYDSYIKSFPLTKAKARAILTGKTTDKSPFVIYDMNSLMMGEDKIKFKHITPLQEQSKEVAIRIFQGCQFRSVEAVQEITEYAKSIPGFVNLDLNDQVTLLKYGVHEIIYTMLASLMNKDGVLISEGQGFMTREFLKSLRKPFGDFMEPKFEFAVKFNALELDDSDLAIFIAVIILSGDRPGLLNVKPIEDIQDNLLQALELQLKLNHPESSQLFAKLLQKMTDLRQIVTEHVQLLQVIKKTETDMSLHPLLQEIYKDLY

In test [18] the target is human RAR-related Orphan Receptor beta (RORb), RORB (gene 6096) (UniProt Q92753). Nature of the test: ATG_RORb_TRANS: Attagene TRANS-FACTORIAL HepG2 Assay for human RAR-related Orphan Receptor beta (RORb) (AID 2283010; active means hit-call score of the fitted dose curve at least 0.9, where 1 is the maximum). The method in brief: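 HepG2, transient MRTU transfection (GAL4-UAS reporters, exogenous NR-Gal4 chimeras); 24 h compound exposure; total RNA → RT-PCR → 6-FAM primer extension → HpaI digest → CE fluorescence. Positive direction vs DMSO baseline.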
Sequence of human RAR-related Orphan Receptor beta (RORb), RORB (gene 6096) (Q92753 whole entry, looked up, the tested form may be a part): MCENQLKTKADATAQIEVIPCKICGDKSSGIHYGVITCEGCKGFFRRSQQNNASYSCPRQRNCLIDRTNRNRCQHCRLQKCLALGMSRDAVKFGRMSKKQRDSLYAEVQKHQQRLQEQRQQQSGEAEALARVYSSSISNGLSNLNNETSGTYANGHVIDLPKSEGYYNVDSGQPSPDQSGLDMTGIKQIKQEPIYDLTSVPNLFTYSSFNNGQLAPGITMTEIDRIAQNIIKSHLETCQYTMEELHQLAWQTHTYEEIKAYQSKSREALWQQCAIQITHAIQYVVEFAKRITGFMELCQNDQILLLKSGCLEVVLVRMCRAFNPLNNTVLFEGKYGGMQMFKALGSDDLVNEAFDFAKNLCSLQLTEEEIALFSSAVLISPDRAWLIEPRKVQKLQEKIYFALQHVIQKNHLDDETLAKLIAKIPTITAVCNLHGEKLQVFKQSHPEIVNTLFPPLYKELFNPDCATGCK

The target of test [19] is human Peroxisome Proliferator-activated Receptor delta (PPARd), PPARD (gene 5467) (UniProt Q03181). Nature of the test: ATG_PPARd_TRANS: Attagene TRANS-FACTORIAL HepG2 Assay for human Peroxisome Proliferator-activated Receptor delta (PPARd) (AID 2283002; active means hit-call score of the fitted dose curve at least 0.9, where 1 is the maximum). The method in brief:
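Multiplexed trans-activation format: HepG2 liver cells expressing exogenous NR-Gal4 chimeras and GAL4-UAS reporters were exposed for 24 h. Reporter mRNA was detected by RT-PCR with capillary electrophoresis fluorescence; activity fitted as gain of signal relative to DMSO.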

Sequence of Myc proto-oncogene protein (Homo sapiens) (P01106 whole entry, looked up): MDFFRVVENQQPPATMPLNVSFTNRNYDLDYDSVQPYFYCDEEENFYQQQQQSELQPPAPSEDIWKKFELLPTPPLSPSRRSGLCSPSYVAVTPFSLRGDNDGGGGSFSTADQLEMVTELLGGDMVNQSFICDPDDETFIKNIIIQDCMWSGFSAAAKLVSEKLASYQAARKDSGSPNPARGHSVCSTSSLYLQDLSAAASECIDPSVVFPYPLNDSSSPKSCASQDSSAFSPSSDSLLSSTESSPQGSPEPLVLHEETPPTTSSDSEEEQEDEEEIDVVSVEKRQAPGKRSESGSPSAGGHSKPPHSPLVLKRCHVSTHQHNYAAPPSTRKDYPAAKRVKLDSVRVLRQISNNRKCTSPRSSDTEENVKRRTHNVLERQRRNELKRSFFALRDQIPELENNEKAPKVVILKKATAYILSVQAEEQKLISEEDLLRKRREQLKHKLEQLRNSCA
Sequence of human Retinoic Acid Receptor beta (RARb), RARB (gene 5915) (P10826 whole entry, looked up, the tested form may be a part): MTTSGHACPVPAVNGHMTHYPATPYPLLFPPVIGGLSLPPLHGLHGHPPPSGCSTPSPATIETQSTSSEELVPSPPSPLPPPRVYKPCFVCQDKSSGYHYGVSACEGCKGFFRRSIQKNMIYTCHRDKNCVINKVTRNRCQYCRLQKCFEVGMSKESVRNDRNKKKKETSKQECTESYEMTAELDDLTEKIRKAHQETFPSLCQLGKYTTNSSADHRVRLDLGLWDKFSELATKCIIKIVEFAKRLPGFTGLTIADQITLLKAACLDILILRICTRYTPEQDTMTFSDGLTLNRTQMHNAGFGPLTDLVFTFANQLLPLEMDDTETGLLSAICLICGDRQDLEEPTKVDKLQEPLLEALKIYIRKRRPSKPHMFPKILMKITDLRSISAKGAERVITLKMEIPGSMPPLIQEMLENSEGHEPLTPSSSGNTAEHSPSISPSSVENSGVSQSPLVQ
Sequence of human Peroxisome Proliferator-activated Receptor alpha (PPARa), PPARA (gene 5465) (Q07869 whole entry, looked up, the tested form may be a part): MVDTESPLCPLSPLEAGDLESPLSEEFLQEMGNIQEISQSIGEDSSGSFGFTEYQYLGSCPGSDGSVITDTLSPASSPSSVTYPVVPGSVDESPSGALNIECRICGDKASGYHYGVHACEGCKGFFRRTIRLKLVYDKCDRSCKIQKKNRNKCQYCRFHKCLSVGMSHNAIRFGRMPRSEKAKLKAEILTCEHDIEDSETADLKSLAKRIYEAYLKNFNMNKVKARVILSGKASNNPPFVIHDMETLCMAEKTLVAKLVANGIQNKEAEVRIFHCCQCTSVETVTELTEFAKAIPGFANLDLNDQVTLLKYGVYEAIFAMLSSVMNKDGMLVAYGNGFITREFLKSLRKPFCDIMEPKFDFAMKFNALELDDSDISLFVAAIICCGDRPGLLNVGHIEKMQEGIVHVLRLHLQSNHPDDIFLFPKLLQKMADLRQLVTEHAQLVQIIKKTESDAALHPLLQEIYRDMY
Sequence of Cellular tumor antigen p53 (Homo sapiens) (P04637 whole entry, looked up, the tested form may be a part): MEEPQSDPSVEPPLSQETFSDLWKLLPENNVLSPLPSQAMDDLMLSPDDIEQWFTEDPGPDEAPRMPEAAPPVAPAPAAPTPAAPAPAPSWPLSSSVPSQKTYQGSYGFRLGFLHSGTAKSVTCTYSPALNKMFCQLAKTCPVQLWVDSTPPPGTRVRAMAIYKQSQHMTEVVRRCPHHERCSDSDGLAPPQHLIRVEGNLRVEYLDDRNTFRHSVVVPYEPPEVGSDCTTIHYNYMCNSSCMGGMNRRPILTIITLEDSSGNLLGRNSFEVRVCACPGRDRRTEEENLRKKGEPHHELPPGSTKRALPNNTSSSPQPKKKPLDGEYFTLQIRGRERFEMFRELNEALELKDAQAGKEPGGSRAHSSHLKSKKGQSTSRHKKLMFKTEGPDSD
Sequence of Retinoic acid receptor alpha (Homo sapiens) (P10276 whole entry, looked up, the tested form may be a part): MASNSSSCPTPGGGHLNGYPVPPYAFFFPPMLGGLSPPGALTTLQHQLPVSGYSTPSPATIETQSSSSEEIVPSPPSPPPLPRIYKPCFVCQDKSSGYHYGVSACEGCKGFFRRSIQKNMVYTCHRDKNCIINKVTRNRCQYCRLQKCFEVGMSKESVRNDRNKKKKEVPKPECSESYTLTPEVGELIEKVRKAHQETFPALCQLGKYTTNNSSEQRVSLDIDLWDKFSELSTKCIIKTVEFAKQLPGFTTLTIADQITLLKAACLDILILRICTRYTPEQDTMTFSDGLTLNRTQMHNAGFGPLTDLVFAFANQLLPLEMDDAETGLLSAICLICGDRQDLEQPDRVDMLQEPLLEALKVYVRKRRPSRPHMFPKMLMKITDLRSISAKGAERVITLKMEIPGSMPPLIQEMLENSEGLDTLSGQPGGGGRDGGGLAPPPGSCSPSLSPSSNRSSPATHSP
Sequence of human Peroxisome Proliferator-activated Receptor delta (PPARd), PPARD (gene 5467) (Q03181 whole entry, looked up, the tested form may be a part): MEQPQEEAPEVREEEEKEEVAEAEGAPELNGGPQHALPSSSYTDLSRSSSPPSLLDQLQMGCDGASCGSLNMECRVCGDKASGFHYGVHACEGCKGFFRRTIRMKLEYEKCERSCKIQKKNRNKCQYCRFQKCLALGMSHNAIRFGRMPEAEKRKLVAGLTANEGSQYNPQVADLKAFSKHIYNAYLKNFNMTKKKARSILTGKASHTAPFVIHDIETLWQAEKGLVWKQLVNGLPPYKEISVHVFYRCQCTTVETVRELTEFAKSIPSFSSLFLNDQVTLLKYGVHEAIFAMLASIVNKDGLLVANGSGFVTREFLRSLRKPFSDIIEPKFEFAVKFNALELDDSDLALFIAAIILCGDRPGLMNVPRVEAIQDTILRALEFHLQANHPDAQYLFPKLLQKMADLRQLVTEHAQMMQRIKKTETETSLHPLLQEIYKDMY

Take `OC[C@@H](O)[C@@H](O)[C@H](O)[C@H](O)CO`: the call in test [1], in [2], in test [3], in test [4], in [5] and in test [6] was inactive. The result in [7], in test [8], in test [9], in test [10], in test [11] and in test [12] was inactive. Besides, the result in [13] and in test [14] was inactive.

Take `CC(=O)OCCOCCOCCOC(C)=O`: the outcome in test [15], in test [1], in test [3], in test [4], in [5] and in [7] was inactive. The result in test [8], in [9], in test [11], in test [16], in test [12] and in [13] was inactive. Moreover, the result in test [17] was inactive.

As for `Cc1ccc2ncccc2c1`, the call in [1], in test [2], in [3], in test [4], in test [5] and in test [6] was inactive. Besides, the result in test [7], in test [8], in test [9], in [10], in test [11] and in test [16] was inactive. The outcome in [13] and in [17] was inactive.

In the case of `CN1CCCC1=O`, the molecule was classed as inactive in test [15], in [1], in [3], in [4], in test [5] and in [6]. Moreover, the outcome in [7], in [8], in test [9], in [11], in test [16] and in test [12] was inactive. In addition, the result in [13], in test [14] and in [18] was inactive.

With `CCCCc1ccc2c(n1)[C@@H](c1ccc(OC)cc1C[C@H](C)C(=O)O)[C@H](C(=O)O)[C@H]2c1ccc2c(c1)OCO2`, the call in test [15], in [1], in test [3], in [4], in [5] and in [6] was inactive. Further, the result in [7], in test [8], in test [9], in test [10], in test [11] and in test [13] was inactive. In addition, the call in [14] and in test [18] was inactive.

As for `CC(=O)Oc1ccccc1C(=O)O`, the molecule was called inactive in test [1], in test [2], in test [5], in test [6], in [7] and in test [8]. Further, the result in [9], in test [10], in test [11], in [16], in [12] and in test [13] was inactive. Further, in test [14], the molecule was called inactive. Besides, the AC50 (usually the midpoint of the concentration-response curve, whichever way the signal moves) in test [3] was 68 µM (active); in test [4], 177 µM (active); in test [17], 61.7 µM (active).

On to `COc1cc(S(=O)(=O)O)c(C)cc1N=Nc1c(O)ccc2cc(S(=O)(=O)O)ccc12`, for which the outcome in test [15], in test [1], in [3], in test [4], in [5] and in test [6] was inactive. Also, the outcome in test [7], in test [8], in test [9], in test [19], in test [11] and in test [13] was inactive. The outcome in test [17] was inactive.
